Source: ChEMBL document CHEMBL4513216, “Probing the Open Global Health Chemical Diversity Library for Multistage-Active Starting Points for Next-Generation Antimalarials” (ACS Infect Dis, 2020)
The whole screen tested about 69,000 compounds, of which about 8,600 (12%) showed an effect of 50% or more. Shown is part of a subset that was picked to be rich in strong results.

Tested on: Plasmodium berghei
Assay: Screen against P. berghei liver stage (PbLuc), transformed with Luciferase, at 10uM
Format: functional, HepG2
Settings: tested at 10 uM

Row | SMILES | INHIBITION [%]
1 | CC(C)n1nnc2c(sc3nc(N4CCOCC4)c4c(c32)CCC4)c1=O | 28.6
2 | N#Cc1cnc2ccccc2c1N1CCN(C(=O)C2CCC2)CC1 | 90.6
3 | COc1ccc(CC2(CO)CCN(c3cc(C#N)ccn3)CC2)cc1 | 1.74
4 | Cc1cnn(C2CN(CC(=O)NCCc3ccccc3)C2)c1 | 27.4
5 | c1coc(CN2CCc3onc(Cn4cccc4)c3C2)c1 | 20.1
6 | COCc1ncc(CN(Cc2ccco2)C(C)C(C)C)cn1 (stereo not given) | 20.9
7 | O=C(NCCN1CCCCC1)C(c1ccccc1)N1CCCC1 (stereo not given) | -22.1
8 | c1cncc(NCCNC2CSCCSC2)c1 | 57.5
9 | CCCOC1CCCN(c2ncnc3c2CCN(C(=O)C2CC2)C3)C1 (stereo not given) | 49.9
10 | Cn1cccc1C(=O)N1C[C@@H]2C[C@@H](c3nc(C4CC4)cs3)O[C@@H]2C1 | -5.08
11 | CC(C)N1CCO[C@H]2CN(C(=O)c3ccsc3)C[C@H]21 | -5.05
12 | CNC(=O)[C@@H]1[C@@H](OC(=O)Nc2ccccc2)C(=O)N(C)C12CCNCC2 | 35.8
13 | CSc1nnc(CC2CCN(C(=O)CCc3cccnc3)CC2)n1C | 51.7
14 | CN(C)Cc1cnc(CC2CCN(CCc3ccccc3)CC2)cn1 | 9.05
15 | Cc1ccc(C(=O)N2CCCn3nc(CCC(=O)O)cc3C2)cc1Cl | 52.5
16 | COCCN(C)C1COC2(CCN(Cc3cccc(F)c3)CC2)C1 (stereo not given) | 26.4
17 | Cc1ccc2cc(C(=O)N3CCCN(C)CC3)ccc2n1 | 48
18 | COc1ncc(CN2CCCC2c2[nH]ncc2C(=O)N(C)C)cn1 (stereo not given) | 3.48
19 | CC(C)c1cc(CN2CCC(CC(=O)O)CC2)no1 | 53
20 | Cc1cc(CCC2CN(CC3(O)CCCCC3)CCO2)ncn1 (stereo not given) | -3.02
21 | Cc1nc(O)cc(CCNC(=O)c2ccccc2N2CCCC2)n1 | 18.5
22 | CC(OCCCNC(=O)c1cccnc1O)c1ccccc1 (stereo not given) | -21.2
23 | COc1ccc2nc(CNC(=O)c3cc(C(C)C)no3)[nH]c2c1 | 73.4

Row | SMILES | INHIBITION [%]
24 | O=C(CN1CCC(c2ccnn2CCO)CC1)NCc1cccs1 | 10.8
25 | CCn1ccnc1CN1CCC(CNC(=O)c2ccc(C)nc2)C1 (stereo not given) | 26.8
26 | Cc1nc2c(c(N(C)C)n1)CCN(C(=O)CN1CCC(O)CC1)C2 | 45.3
27 | Cc1nn(C)c(C)c1C1COCCN1c1ncnc2sccc12 (stereo not given) | -7.11
28 | Cn1nc(C(=O)N2CCSCC2)cc1NC(=O)c1ccccc1 | 7.39
29 | O=C(NCc1ccc2c(c1)CCCO2)C1CNCCO1 (stereo not given) | 12.9
30 | COc1ccc(CN2CCC3(CC(=O)N(c4cncnc4)C3)C2)cc1 (stereo not given) | 42.6
31 | Cc1ccc2[nH]c(=O)c(CNCCCN3CCOCC3)cc2c1 | -37
32 | COc1cccc(OC)c1CC(=O)NC(C#N)c1ccsc1 (stereo not given) | 0.0944
33 | CC(C)n1[nH]c(=O)c2c1NC(=O)CC2c1ccncc1 (stereo not given) | -19.1
34 | CC1=Nc2c(c(=O)[nH]n2C2CCCCC2)C(c2cccnc2)S1 (stereo not given) | 14.2
35 | CCc1ncc2c(n1)CN(Cc1cnc(C)cn1)CC2 | 25.2
36 | O=C(NCCNC1CCCC1)c1cccs1 | -0.902
37 | CN(Cc1cc(C(C)(C)C)n[nH]1)Cc1c[nH]nc1-c1ccc(F)cc1 | 47.6
38 | CNC(=O)c1ccc(CN(C(=O)c2scnc2C)C2CC2)cc1 | 6.92
39 | Cc1cc(C)n(Cc2cccc(C(=O)NCCSCC(C)(C)O)c2)n1 | 0.426
40 | O=C(c1cnccn1)N1CCCC(c2cccc(-n3ccnc3)n2)C1 (stereo not given) | 50.1
41 | CCc1cc(N[C@H]2CCC[C@H]2CO)n2nc(C)c(C)c2n1 | 16.3
42 | COc1ccc(C(C)NCc2c[nH]nc2C)cc1OC (stereo not given) | -43
43 | C[C@@H]1CN(c2nc3c(cc2C(N)=O)CCC3)CC[C@@]1(O)C1CCC1 | -2.93
44 | CCN(C(=O)COc1nc(C(C)(C)C)no1)C1CC1 | -1.75
45 | CC(CNS(N)(=O)=O)c1ccc(F)c(F)c1 (stereo not given) | 31.1
46 | CN(Cc1n[nH]c2c1CCC2)C(=O)c1cccc(CCC(C)(C)O)c1 | 68.5

Row | SMILES | INHIBITION [%]
47 | COc1cccc(Cn2ncnc2CCC(C)N2CCN(C)CC2)c1 (stereo not given) | 72
48 | COc1cccc(CN(C)Cc2c(C)noc2C)c1OC | -6.61
49 | Cn1ccnc1CCC1CCCCN1Cc1cnc(N2CCCC2)nc1 (stereo not given) | -25
50 | COc1ccc2cc(C3CN(C(=O)N(C)C)CCO3)ccc2c1 (stereo not given) | 85.4
51 | CC(C)[C@H]1CN(Cc2ccccn2)C[C@@H]1NC(=O)CC1CCC1 | 41.8
52 | CC1(c2ccccc2)CCCN(Cc2cncn2C2CC2)C1 (stereo not given) | 50.7
53 | CN(C)c1ncccc1CNS(=O)(=O)c1ccc(C(N)=O)cc1 | -3.2
54 | Oc1cc(C2CCCCN2Cc2ccsc2)nc(-c2ccncc2)n1 (stereo not given) | 10.9
55 | Cc1nc(CN2CCC3(CCN(c4ncc(F)cn4)C3)C2=O)cs1 (stereo not given) | -23.7
56 | O=S(=O)(Cc1ccccc1)c1nnc(N2CCOCC2)s1 | 0
57 | Cc1ccsc1CNC(=O)CCc1c(C)nc2cc(O)nn2c1C | 40.2
58 | COCC1CN(CC2CC2)Cc2ncn(CC3CC3)c21 (stereo not given) | 13.5
59 | COc1ccc(C)cc1C(C)NCc1cccn1C (stereo not given) | -40.7
60 | COc1ccc(COCC(O)CNC(=O)c2cccc(OC)c2)cc1 (stereo not given) | 23.5
61 | CC(C)NC(=O)N1CCC2(COCc3cnc(-c4cccnc4)nc32)C1 (stereo not given) | 38.1
62 | O=C(Cc1cccs1)N1Cc2nc(COCC3CC3)oc2C1 | 18.6
63 | CC(C)c1nc(CC(=O)Nc2nc(CN3CCCCCC3)cs2)cs1 | 59.7
64 | CC(C)(C)n1cc(C2=CCN(CCc3ccccn3)CC2)cn1 | 18.7
65 | O=C1COC2(CCN(c3ccccn3)CC2)CN1 | -23.3
66 | COc1ccc(CN2CC[C@H]3CO[C@H](CNC(=O)N(C)C)[C@H]3C2)cc1 | 12.7
67 | CCNc1cc2c(nn1)CCN(C(=O)c1cccnc1N(C)C)C2 | 17.05
68 | O=C(c1ccnnc1)N1C[C@@H]2OCCN(CCN3CCCC3)[C@@H]2C1 | 11.9
69 | O=C(O)CCc1cc2n(n1)CCCN(C(=O)c1ccc3cc[nH]c3c1)C2 | 8.47

Row | SMILES | INHIBITION [%]
70 | COc1ccc2c(ccn2CCN)c1 | 34.7
71 | CCNC(=O)C(C)NC(=O)Nc1ccccc1SC(F)(F)F (stereo not given) | 65
72 | O=C(c1ccco1)N1Cc2cnn(CC3CC3)c2C(COCC2CC2)C1 (stereo not given) | 50.4
73 | CNc1ncc(C(=O)N2CCCC(CO)(CCCOC)C2)cn1 (stereo not given) | 31.3
74 | Cc1oc(C(C)C)cc1C(=O)N1CCN(c2cnn(C)c(=O)c2)CC1 | 51.1
75 | CC(CN1CCOCC1)NC(=O)Nc1cccnc1-n1cccn1 (stereo not given) | -31.1
76 | CN(C)Cc1nn(C)c2c1CCN(C(=O)CC1CC1)C2 | -4.99
77 | Cn1ccnc1C(=O)N1C[C@@H]2CCN(c3cnccn3)C[C@@H]2C1 | 31.2
78 | O=C1CCC2(CCN(Cc3ccc(F)cc3)CC2)N1Cc1ccccc1 | 46.6
79 | CN(C)c1ccc(-c2cccc(-c3ccn(CCCO)n3)c2)nn1 | -121
80 | Cn1c2c(c(=O)n1C)CN(S(=O)(=O)c1cccs1)CCC2 | 18.7
81 | O=C(O)CCc1cc2n(n1)CCCN(C(=O)c1ccc(F)cc1F)C2 | -13.5
82 | CCc1cc(C(=O)N2CCCC(c3cc(=O)nc4n3CCC4)C2)no1 (stereo not given) | -35.5
83 | CC(C)COC[C@H]1CC[C@H]2[C@H](CCN2C(=O)c2ccncc2F)O1 | 53
84 | O=C(c1ccco1)N1CCCC2(C1)CN(c1nncs1)CCO2 (stereo not given) | 45.7
85 | CC(C)n1nc(Cn2cccc2)c2c1CN(C1CCOCC1)C2 | 23.3
86 | Cn1c2ccc(F)cc2c2ncn(CCN3CCOCC3)c(=O)c21 | 45
87 | CC(c1ccon1)N(C)C(=O)C1CCN(C(=O)C2CCC2)CC1 (stereo not given) | 57.5
88 | O=C1CC[C@H](C(=O)Nc2cnn(-c3ccccc3Br)c2)N1 | 30
89 | CCCN1C[C@H](NC(=O)c2ccccc2F)[C@@H](c2ccc(OC)cc2)C1 | 54.4
90 | CCNc1ncc(C(=O)NCCCc2ccncc2)cn1 | 19.4
91 | CN(C)[C@@H]1CCN(C(=O)c2ccsc2)[C@H]1Cc1cccnc1 | 38.1
92 | Cc1nc2ccccc2n1CCNCc1cccc(O)c1 | -57.5

Row | SMILES | INHIBITION [%]
93 | COCCNC(=O)c1cc(S(=O)(=O)N2CCCC2)cs1 | 10.3
94 | O=C(c1ccncc1)N1CCC2(CCCN(c3ncc(F)cn3)C2)C1 (stereo not given) | 40.3
95 | COc1ccc(CN2CCOCC3(CCN(C4CCOCC4)C3)C2)cc1 (stereo not given) | 11.6
96 | CCc1ccc(C2CCCN2C(=O)NCC(=O)NCC(C)C)o1 (stereo not given) | 60.4
97 | CC(C)N1[C@H](Cn2cncn2)C[C@@H]2CN(Cc3cccs3)CC[C@@H]21 | 57.5
98 | CCn1ccnc1CN1CCN(CC(O)c2ccco2)CC1 (stereo not given) | 10.55
99 | Cc1ccc(Br)cc1S(=O)(=O)NCCc1nnc[nH]1 | 23.5
100 | COCCN1C(=O)[C@@H]2CC[C@H]1CN(C(=O)CCc1n[nH]c(C)c1C)C2 | 34.9
101 | COc1ccc(C)cc1CN1CCN(Cc2nccn2C)C(C)C1 (stereo not given) | -78.3
102 | O=C(O)COc1ccc(Cl)cc1CN1CCC2(CCOCC2)CC1 | 64.5
103 | COCC1CN(Cc2ccc(C)o2)Cc2nnn(CC3CC3)c21 (stereo not given) | -8.19
104 | CN(CC(=O)NC(Cc1ccsc1)c1cccnc1)Cc1cccnc1 (stereo not given) | 64.6
105 | Cc1nnc(NCC2(c3ccccc3)CCC2)c(C#N)c1C | 92.1
106 | OC[C@H]1CCCN1c1nccc(-c2c[nH]nc2C2CCCCC2)n1 | 54.5
107 | CCCC1CCCN(C(=O)CCn2cccn2)CC1 (stereo not given) | 30.76
108 | CC(C)CCC1=NC2(CCN(C(=O)N3CCN(C)CC3)CC2)C(=O)N1 | -23.5
109 | Cc1cc(C2CCCN2S(=O)(=O)c2cnn(C)c2)on1 (stereo not given) | -9.8
110 | CC(C)NC(=O)[C@H](C)NC(=O)N1CCN(c2ccc(Cl)cc2)CC1 | 38.1
111 | COc1ccccc1CN1C[C@@H](F)[C@@H](OCc2nc3ncccc3[nH]2)C1 | 50.7
112 | Cc1ccc(C(=O)NS(=O)(=O)c2ccccc2F)c(=O)[nH]1 | 33.8
113 | CC(C)C(NC(=O)C1CC1)c1cc(O)nc(-c2cccnc2)n1 (stereo not given) | 3.4
114 | Cc1nn(CC(C)C)c(C)c1CC(=O)N1CCCC(CNS(C)(=O)=O)C1 (stereo not given) | 24.1
115 | COc1ccc(NC(=O)CCN2CC=C(c3cnn(C)c3)CC2)cc1Cl | -37.2
